Assay outcomes deposited in PubChem BioAssay by several laboratories.
FAS-TE inh: blocks the thioesterase domain of human fatty acid synthase; P49327; recombinant FAS-TE, OMFH fluorogenic substrate, fluorescence endpoint; inhibition, % at 15 µM; 360,000 tested, 0.67% active; AID 602261;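 active = compounds whose normalised, plate-corrected inhibition of enzyme fluorescence in the single-dose primary screen is 50% or more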;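 note: 0% = DMSO with enzyme and 100% = substrate without enzyme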
SMARCA2 activ: increases SMARCA2 function in MMTV reporter cells. MG213 cells, MMTV-luciferase reporter, dexamethasone, overnight. activation, % at 9.1 µM. 370,000 tested, 1% active. AID 652017; in the data active = activation above about 7.8%;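 note: 0% = vehicle wells and 100% = reference activator wells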
GAA850 FXN act: frataxin GAA850 promoter activation. HEK293 lucGAA850 FXN promoter luciferase reporter, 24 h; percent of 10 µM SAHA response. activation, % at 6 µM. 360,000 tested, 0.56% active. AID 540364;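 active = activation above the average of all compounds screened plus 3 SD, cutoff fixed separately per campaign, cut at about 7.5% in these data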;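 note: 0% = DMSO wells and 100% = 10 µM SAHA wells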
KLK7 zymogen act: activators of human kallikrein-7 zymogen; AID 652039; 370,000 tested, 0.9% active; activation, % at 7 µM; purified proKLK7, EDANS-DABCYL substrate fluorescence; 100% is mature enzyme control, 0% vehicle; P49862;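 active = activation above the mean of all tested compounds plus 3 SD, computed per campaign excluding outliers beyond control limits, cut at about 13% in these data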
proKLK7 act conf: confirmation of human kallikrein-7 zymogen activators | shares compounds with KLK7 zymogen act | purified proKLK7, EDANS-DABCYL substrate fluorescence; scaled: vehicle 0, mature enzyme 100 | activation, % at 7 µM | 3,200 tested, 68% active | AID 686949;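 active = activation, as change over the incubation, above the mean of all tested compounds plus 3 SD, cut at about 13% in these data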
EDANS interfere: fluorescence interference counter-screen for KLK7 activators. shares compounds with KLK7 zymogen act. EDANS-DABCYL substrate fluorescence interference, no enzyme, 4 h; solvent 0%, active enzyme control 100%. activation, % at 7 µM. 3,200 tested, 80% active;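 active = activation above the all-compound mean plus 3 SD, ignoring values outside control-based bounds, cut at about 4.8% in these data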;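 note: value is the 4 h activation minus the activation read at time zero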
K7 EDANS ctr: EDANS fluorescence interference in dose response, no enzyme; EDANS-DABCYL peptide fluorescence interference; EC50, µM; shares compounds with KLK7 zymogen act; 250 tested, 20% active;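 active = compounds that raise the fluorescence signal in this interference counterscreen, with EC50 at or below 10 µM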;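 note: intact quenched peptide substrate alone read at 355 nm excitation and 520 nm emission; signal is fluorescence gain from T0 to T4 after four hours at room temperature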
The depositor's hits bear a star; i = inactive; x = no result shown. This is a sample that favours compounds with a hit; in the whole collection about 2.9% have one here.

SMILES	FAS-TE inh	SMARCA2 activ	GAA850 FXN act	KLK7 zymogen act	proKLK7 act conf	EDANS interfere	others
CCN(CC)CC(O)Cn1c(C)c(-c2ccccc2)c2cc([N+](=O)[O-])ccc21 (centres undefined)	-19	-1	-2	-1	x	x
COc1ccccc1-c1coc2c(CN3CCCCC3C)c(O)ccc2c1=O (centres undefined)	-6	2	0	53*	66*	64*
CC1=C(C#N)C(C)C2=C(CC(C)(C)CC2=O)N1 (centres undefined)	-4	-2	1	16*	39*	40*
CCNC(=S)N1CCc2cc(OC)c(OC)cc2C1COc1ccccc1OC (centres undefined)	8	-2	2	58*	30*	36*
Cc1cc(=O)oc2cc3c(cc12)OCO3	-1	-3	-1	36*	67*	74*
COc1ccc(Cc2nc(-c3ccccc3)no2)cc1	12	2	1	1	x	x
N#Cc1cc(-c2ccccc2)c[nH]c1=O	-6	-2	0	20*	7	10*
COCCNC(=O)Cc1c(C)c2c(cc(C)c3c(C)coc32)oc1=O	-6	-2	-1	16*	-15	-58
Cc1ccc(-c2cc(C(=O)NCC3(N(C)C)CCCCC3)c3ccccc3n2)o1	-10	1	-2	72*	21*	46*
Cc1c(O)c(CN2CCCCC2)cc2c3c(c(=O)oc12)CCC3	-6	0	2	44*	73*	76*
O=C(NC1CCC(O)CC1)c1cc(-c2ccco2)nc2ccccc12 (centres undefined)	-4	-3	-1	28*	13*	11*	K7 EDANS ctr=>70
COCC(=O)N(C)c1nnc(-c2ccccn2)s1	-7	0	1	63*	82*	77*
Cc1ccc(S(=O)(=O)NCc2cccnc2)cc1C(=O)N1CCCC1	-8	-1	0	0	x	x
CC(C)c1ccc(NC(=O)c2ccc(NS(C)(=O)=O)cc2)cc1	0	5	-1	0	x	x
O=C(Nc1ccc(NC(=O)c2ccccc2O)cc1)Nc1ccc(F)cc1F	-2	-6	-1	31*	16*	10*	K7 EDANS ctr=9.7*
Cc1nn(CCc2nn[nH]n2)c2nc(C(F)(F)F)cc(C(F)(F)F)c12	-6	2	1	30*	17*	12*	K7 EDANS ctr=>70
OC1CCCN(Cc2c3ccccc3cc3ccccc23)C1 (centres undefined)	1	4	3	15*	-2	-2
CCOc1cc(N2CCOCC2)c(OCC)cc1NC(=O)c1ccc(S(C)(=O)=O)cc1	-2	1	-1	0	x	x
N=c1c(C(=O)NC2CCCCC2)cc2c(=O)n3ccccc3nc2n1CC1CCCO1 (centres undefined)	-5	1	1	53*	8	21*
O=C1c2ccccc2-c2n[nH]c3cccc1c23	-17	1	3	63*	74*	75*
Cc1ccc(C(=O)Nc2ccc3nccnc3c2)cc1	2	0	2	13*	45*	38*	K7 EDANS ctr=9.2*
COC(=O)C1C(c2ccccc2)C(C(=O)OCc2ccco2)C1c1ccccc1 (centres undefined)	30	x	-4	x	x	x
Cc1cccc2c(C(=O)O)c3cccc(C)c3nc12	-5	-2	-1	28*	49*	42*	K7 EDANS ctr=>69
Cc1nn(Cc2ccc(Cl)cc2)c(C)c1NC(=O)CCCn1nc(C)c([N+](=O)[O-])c1C	7	4	2	0	x	x
CCC(NC(=O)CCc1c(C)c2cc3c(C)c(C)oc3cc2oc1=O)C(=O)N[C@@H](Cc1ccccc1)C(=O)O (some centres undefined)	1	1	0	14*	13*	8.7*	K7 EDANS ctr=>70
SMILES	FAS-TE inh	SMARCA2 activ	GAA850 FXN act	KLK7 zymogen act	proKLK7 act conf	EDANS interfere	others
COc1ccc(OC)c(C(=O)CSc2nccc(-c3ccc(Br)cc3)n2)c1	31	1	2	0	x	x
Fc1ccccc1CNc1nc(-c2cccnc2)nc2ccccc12	6	3	0	1	x	x
O=c1oc2c(CN3CCCCC3)c(O)ccc2c2c1CCCC2	-5	1	-1	62*	66*	70*
OCCNC(=S)Nc1ccc(Oc2ccccc2)cc1	-6	2	1	0	x	x
COc1ccc(OC)c(NC(=O)c2cc(-c3c(C)cc(C)cc3O)n[nH]2)c1	0	0	2	-6	x	x
COc1ccc(-c2nn(-c3ccccc3)cc2/C=N/O)cc1OC	-9	-3	1	0	x	x
COc1ccc2c(c1)[C@H]1[C@H](CO2)[C@H](c2ccccc2)[C@]2(C)C(=O)N(CC3CCCO3)CC(=O)N12 (some centres undefined)	-5	0	0	0	x	x
COc1ccc(C(=O)COC(=O)/C=C/c2ccccc2[N+](=O)[O-])cc1	23	-1	-3	0	x	x
COc1ccccc1Nc1nc(NCCO)nc(N2CCCC2)n1	-13	0	2	1	x	x
Cc1ccc2cc3cc(C(=O)NCCCN4CCCCCC4)oc3nc2c1	-7	3	1	18*	6	11*
CSc1ccc(/C=C/C(=O)OCC(=O)NCC2CCCO2)cc1 (centres undefined)	-6	-1	0	18*	14*	16*
CCCNC(=O)/C(C#N)=C1\N=C(NC(=O)c2cccs2)c2ccccc21	-4	1	1	0	x	x
O=S(=O)(NCCCO)c1ccc2c(c1)Cc1cc(S(=O)(=O)NCCCO)ccc1-2	-5	2	-1	0	x	x
COc1ccc(CC(=O)N2CCN=C2SC)cc1	1	0	0	0	x	x
O=C(CN1C(=O)NC2(CCCCC2)C1=O)Nc1cc(C(F)(F)F)ccc1N1CCOCC1	3	-3	0	0	x	x
CNc1cncc(-c2ccc(O)cc2C)n1	-7	0	2	3	x	x
Nc1ccc(-c2nc3c(Cl)cc(N)cc3[nH]2)cc1	-4	-7	-16	42*	79*	69*
CCN(CC(=O)NC(C)(C)C)C(=O)CN1c2cccc3cccc(c23)S1(=O)=O	-1	-2	-2	15*	0	2
Cc1ccsc1C1Nc2ccccc2-c2nc3ccccc3n21 (centres undefined)	13	1	6	63*	-21	-19
